Data on 15 compounds can be found in PubChem BioAssay (NCI).

“And” between values parts separate entries of the source, which are not always exact repeats. Identical values can stand only once. The panel holds about 83,000 compounds, 20% with a hit somewhere; the sample as a whole holds those more often.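 Step 1: grow cells in 96-well plates. Step 2: add test compound at a single concentration. Step 3: incubate 48 h. Step 4: record percent growth.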 The source made the active and inactive calls. How the source made its calls: active means growth percent below 10; inactive means the rest.

What all share (assay): NCI-60 one-dose screen, 48 h (100 = growth as untreated, 0 = no growth, -100 = all killed)
One experiment relates to T-47D breast. Conditions: 10 µM unless noted.
For another experiment, the system named is BT-549 breast. Conditions: 10 µM unless noted.
The test system of a further experiment is MDA-MB-435 melanoma. Conditions: 10 µM unless noted.
The next experiment deals with SW-620 colon. Conditions: 10 µM unless noted.
A further experiment relates to MCF7 breast. Conditions: 10 µM.
In the next experiment the test system is HCT-116 colon. Conditions: 10 µM unless noted.
The next experiment relates to HCC-2998 colon. Conditions: 10 µM unless noted.
The subject of a further experiment is KM12 colon. Conditions: 10 µM unless noted.

`Oc1c(Cl)c2ccccc2c2ccccc12`: the growth with T-47D breast is 122% (inactive); with BT-549 breast, 95.8% (inactive); in the experiment with MDA-MB-435 melanoma, -72% (active); in the experiment on SW-620 colon it was 111% (inactive); in the experiment on MCF7 breast it was 98.8% (inactive); in the experiment on HCT-116 colon, 101% (inactive). The growth is 117% (inactive) with HCC-2998 colon and 107% (inactive) in the experiment with KM12 colon.

With `CC(=Nc1ccc(N(C)C)cc1)c1ccccc1`, the growth with T-47D breast was 39.6% (inactive); in the experiment with BT-549 breast, 58.3% (inactive); in the experiment on MDA-MB-435 melanoma, 54.4% (inactive); with SW-620 colon, 42.6% (inactive); in the experiment with MCF7 breast, 20.8% (inactive); with HCT-116 colon, 50% (inactive). Moreover, the growth is 58.2% (inactive) in the experiment with HCC-2998 colon and 42.6% (inactive) in the experiment on KM12 colon.

Consider `CC(=O)C(=Cc1ccc(C=C(C(C)=O)C(C)=O)cc1)C(C)=O`, for which the growth in the experiment with T-47D breast was 29.1% (inactive); in the experiment on BT-549 breast it was 12.6% (inactive); with MDA-MB-435 melanoma, 7.62% (active); in the experiment with SW-620 colon it was -11.2% (active); in the experiment with HCT-116 colon, -56.3% (active); with HCC-2998 colon, 45.2% (inactive). Further, the growth with KM12 colon was -43.7% (active).

`CN1c2ccccc2C(C)(C)C12C=Cc1cc(O)ccc1O2` (stereo unspecified): the growth with T-47D breast was 40.2% (inactive); in the experiment on BT-549 breast, 33.2% (inactive); in the experiment with MDA-MB-435 melanoma, -66.4% (active); with SW-620 colon, 46.9% (inactive); in the experiment on MCF7 breast, 5.47% (active); with HCT-116 colon, 67.9% (inactive). Besides, the growth was 83.2% (inactive) in the experiment on HCC-2998 colon and 18.7% (inactive) in the experiment on KM12 colon.

On to `CCC(=O)Sc1ccccc1C(=O)Nc1ccc(Cl)cc1`, for which the growth is 45.1% (inactive) with T-47D breast; 10.2% (inactive) in the experiment on BT-549 breast; 25.9% (inactive) with MDA-MB-435 melanoma; 17.5% (inactive) with SW-620 colon; 19% (inactive) in the experiment with MCF7 breast; 25.8% (inactive) in the experiment with HCT-116 colon. Moreover, the growth with HCC-2998 colon is 85.7% (inactive); in the experiment with KM12 colon it was 64.9% (inactive).

With `C[N+](C)=c1ccc2nc3c(cc(NCCCNc4cc5oc6cc(=[N+](C)C)ccc-6nc5c5ccccc45)c4ccccc43)oc-2c1`, the growth with T-47D breast was 46.2% (inactive); in the experiment with BT-549 breast it was 61.6% (inactive); with MDA-MB-435 melanoma it was -82.1% (active); in the experiment with SW-620 colon, -25.5% (active); with MCF7 breast, -52.4% (active); with HCT-116 colon, -36.9% (active). The growth is 23.7% (inactive) in the experiment on HCC-2998 colon and 17.5% (inactive) in the experiment on KM12 colon.

On to `CN=C(N)N/N=C(\C)c1ccc2c(c1)Cc1cc(/C(C)=N/NC(N)=NC)ccc1-2`, for which the growth is -26% (active) in the experiment with T-47D breast; 49.6% (inactive) in the experiment on BT-549 breast; -59.7% (active) in the experiment on MDA-MB-435 melanoma; -14.8% (active) in the experiment on SW-620 colon; -38.3% (active) in the experiment with MCF7 breast; -23.5% (active) with HCT-116 colon. Also, the growth with HCC-2998 colon is -78.7% (active); in the experiment on KM12 colon it was -20.3% (active).

Turning to `CN(C)c1ccc(N=Nc2cccc3ccccc23)cc1`, the growth is 22.2% (inactive) in the experiment with T-47D breast; 76.8% (inactive) in the experiment with BT-549 breast; 98.8% (inactive) in the experiment on MDA-MB-435 melanoma; 98.6% (inactive) with SW-620 colon; 14.2% (inactive) with MCF7 breast; 75.2% (inactive) with HCT-116 colon. Further, the figures for the growth with HCC-2998 colon and in the experiment on KM12 colon were 69.2% (inactive) and 94.2% (inactive), respectively.

Consider `N#CC1C(=O)SC2c3ccccc3C(=O)c3ccccc3C12` (stereo unspecified), for which the growth was 89% (inactive) with T-47D breast; 101% (inactive) with BT-549 breast; 107% (inactive) in the experiment on MDA-MB-435 melanoma; 101% (inactive) in the experiment on SW-620 colon; 98.9% (inactive) with MCF7 breast; 102% (inactive) in the experiment with HCT-116 colon. For the same compound, the growth is 102% (inactive) with HCC-2998 colon and 96.6% (inactive) in the experiment on KM12 colon.

In the case of `Cc1ccc(NS(=O)(=O)c2ccc(C)cc2)cc1`, the growth was 94.1% (inactive) and 83.7% (inactive) in the experiment with T-47D breast; 117% (inactive) and 105% (inactive) with BT-549 breast; 108% (inactive) and 109% (inactive) in the experiment on MDA-MB-435 melanoma; 104% (inactive) and 107% (inactive) in the experiment with SW-620 colon; 88% (inactive) and 91.2% (inactive) in the experiment with MCF7 breast; 102% (inactive) and 98.1% (inactive) in the experiment on HCT-116 colon. The growth in the experiment with HCC-2998 colon was 97.7% (inactive) and 97.8% (inactive); with KM12 colon, 91.2% (inactive) and 89.2% (inactive).

Regarding `CC(=O)ON=C1C=CC(=C(C#N)c2ccccc2)C=C1`, the growth was 42.3% (inactive) in the experiment on T-47D breast; 50.7% (inactive) in the experiment on BT-549 breast; -2.19% (active) in the experiment on MDA-MB-435 melanoma; 6.41% (active) in the experiment on SW-620 colon; 15.5% (inactive) in the experiment with MCF7 breast; -13.1% (active) in the experiment with HCT-116 colon. Moreover, the values for the growth in the experiment on HCC-2998 colon and in the experiment with KM12 colon were 88.3% (inactive) and -48.2% (active), respectively.

Turning to `CC1SC(=S)N(c2ccc(Cl)cc2)C1=O` (stereo unspecified), the growth in the experiment with T-47D breast was 73.9% (inactive) and 62.8% (inactive); in the experiment on BT-549 breast, 106% (inactive) and 86.2% (inactive); with MDA-MB-435 melanoma it was 106% (inactive) and 99.8% (inactive); in the experiment with SW-620 colon, 109% (inactive) and 113% (inactive); in the experiment with MCF7 breast, 96.9% (inactive) and 79.9% (inactive); with HCT-116 colon, 100% (inactive) and 93.4% (inactive). Besides, the growth is 90.7% (inactive) in the experiment with HCC-2998 colon; 94.6% (inactive) and 108% (inactive) with KM12 colon.

On to `CN(C)c1ccc(C(=C2C=CC(=[N+](C)C)C=C2)c2ccc(N(C)C)cc2)cc1` (tested in a mixture with another compound), for which the growth in the experiment on T-47D breast is -92.4% (active); in the experiment with MDA-MB-435 melanoma, -57.7% (active); in the experiment on SW-620 colon it was -72.3% (active); in the experiment on MCF7 breast it was -92.3% (active); in the experiment on HCT-116 colon, -76% (active); in the experiment on HCC-2998 colon, -80.3% (active). In addition, the growth in the experiment with KM12 colon was -95.3% (active).

In the case of `C=CCOc1ccc(N=NC(C#N)C#N)cc1`, the growth was -2.81% (active) in the experiment on T-47D breast; 92.1% (inactive) in the experiment with BT-549 breast; 88.3% (inactive) with MDA-MB-435 melanoma; 40.4% (inactive) with SW-620 colon; 46.8% (inactive) in the experiment on HCT-116 colon; 101% (inactive) in the experiment on HCC-2998 colon. Further, in the experiment on KM12 colon, the growth is 100% (inactive).

For the compound `COc1ccccc1/C=C\C(=O)c1ccccc1`, the growth in the experiment with T-47D breast was 81.9% (inactive); with BT-549 breast, 83.2% (inactive); in the experiment on MDA-MB-435 melanoma it was 46.4% (inactive); in the experiment with SW-620 colon, 2.63% (active); with HCT-116 colon, 22% (inactive); in the experiment with HCC-2998 colon, 97% (inactive). The growth in the experiment on KM12 colon is 29.5% (inactive).
